# Data taken from article PMC4336329 (PLoS ONE, 2015).
# Hit rate of the full screen: of about 310,000 compounds, about 14,000 (4.5%) showed an effect of 50% or more. The effect is printed as a negative number. Many of the other results were omitted from the sample, so strong results are more common in it than they were.
# Molecular target: human ether-à-go-go-related gene (hERG) potassium channel (human, UniProt Q12809)
# Assay: primary screen, population patch clamp on CHO cells stably expressing hERG; higher = less effect of the substance
# 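Note: peak tail current of the secondary pulse compared with the same well before compound.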
# Chain of human ether-à-go-go-related gene (hERG) potassium channel (Q12809 whole entry, looked up): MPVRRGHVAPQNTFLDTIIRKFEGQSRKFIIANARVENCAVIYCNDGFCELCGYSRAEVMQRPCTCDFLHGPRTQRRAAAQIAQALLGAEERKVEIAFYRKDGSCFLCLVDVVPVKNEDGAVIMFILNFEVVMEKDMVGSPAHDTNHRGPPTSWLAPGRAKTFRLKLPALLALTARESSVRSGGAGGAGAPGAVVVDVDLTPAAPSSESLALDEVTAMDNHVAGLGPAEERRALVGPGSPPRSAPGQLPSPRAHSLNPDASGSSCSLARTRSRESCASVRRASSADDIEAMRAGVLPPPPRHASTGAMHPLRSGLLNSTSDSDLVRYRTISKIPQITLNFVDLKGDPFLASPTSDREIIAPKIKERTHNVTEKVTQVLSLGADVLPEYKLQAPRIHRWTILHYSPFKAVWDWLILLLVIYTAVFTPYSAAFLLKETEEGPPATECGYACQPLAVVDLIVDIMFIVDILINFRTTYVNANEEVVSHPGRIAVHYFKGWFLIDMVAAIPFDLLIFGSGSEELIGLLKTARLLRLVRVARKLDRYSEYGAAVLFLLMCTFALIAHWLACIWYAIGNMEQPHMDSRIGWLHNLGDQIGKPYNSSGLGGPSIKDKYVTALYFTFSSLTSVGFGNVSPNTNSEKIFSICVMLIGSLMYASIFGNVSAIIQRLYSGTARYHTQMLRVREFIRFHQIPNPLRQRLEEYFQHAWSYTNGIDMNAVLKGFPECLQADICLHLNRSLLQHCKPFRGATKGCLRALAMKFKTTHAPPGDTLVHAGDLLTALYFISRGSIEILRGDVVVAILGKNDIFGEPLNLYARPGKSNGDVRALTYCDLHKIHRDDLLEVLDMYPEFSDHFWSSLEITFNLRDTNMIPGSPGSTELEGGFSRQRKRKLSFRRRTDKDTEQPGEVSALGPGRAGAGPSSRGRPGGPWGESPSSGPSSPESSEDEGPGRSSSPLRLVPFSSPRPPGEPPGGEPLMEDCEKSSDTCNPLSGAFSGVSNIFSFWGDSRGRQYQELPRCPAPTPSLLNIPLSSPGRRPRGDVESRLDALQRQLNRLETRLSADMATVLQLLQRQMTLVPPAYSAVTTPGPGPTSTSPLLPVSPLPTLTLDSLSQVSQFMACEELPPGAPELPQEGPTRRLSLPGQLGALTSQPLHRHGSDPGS
row,SMILES,"hERG current change (%, negative = inhibition) at 10uM [%]"
1,OC(CN1CCN(Cc2ccccc2)CC1)c1ccccc1 (stereo not drawn),-30.3
2,O=c1c2ccccc2nc2n1CCC2,13.6
3,CN1CC(C(=O)c2ccc(Cl)cc2)C(c2ccc(Cl)cc2Cl)C1 (stereo not drawn),-49.2
4,CC(C)(CNC(=O)c1ccc(-c2cccc(C(F)(F)F)c2)o1)N1CCOCC1,-76.3
5,CC1CCN(C(=O)COC(=O)c2ccc(=O)n(Cc3ccccc3)n2)CC1,-0.635
6,ONC(=Nc1ccccc1)c1ccccc1Cl,2.37
7,CC1CCN(CCc2nc3cc(NC(=O)NC4CCCCC4)ccc3n2C)CC1,-15.1
8,COc1ccccc1-c1ccc(SCC(=O)NC2CCCC2)nn1,-24.5
9,CCc1cc(Cn2nc(-c3ccccc3)cc2C(=O)O)on1,-1.7
10,COc1ccc(-c2cc(C(=O)N3CCN(c4ncccn4)CC3)c3ccccc3n2)cc1,-33.4
11,N#C/C(=C\c1ccco1)C(=O)NCc1ccccc1,4.87
12,Cc1cccc(CN2CCCC(C(=O)N3CCCCC3)C2)c1.O=C(O)C(=O)O (stereo not drawn),15.5
13,CCn1cc2nc(SCC(=O)Nc3ccc(F)cc3F)n(Cc3ccccc3)c(=O)c2n1,-40
14,CN(C/C=C/c1ccccc1)C1CCCCC1,-21.7
15,CCN(C(=O)c1ccccc1F)c1nc(-c2ccc(OC)cc2)cs1,22.8
16,Cc1cccc(CCN2C(Nc3ccccc3)=NC[C@@H]2C)c1,-23
17,COc1ccc(Cc2nnc(NC(=O)C(C)C)s2)cc1,11.2
18,Cc1cc(C)c2nc(-c3ccccn3)cc(C(=O)Nc3ccc(S(=O)(=O)Nc4onc(C)c4C)cc3)c2c1,-2.33
19,CCOC(=O)C1=NN(C(=O)Cc2ccccc2)C(O)(C(C)(C)C)C1 (stereo not drawn),9.74
20,CN(C)CCn1c2c(c(SCC(=O)Nc3ccc4c(c3)OCCO4)nc1=O)CCCC2,-14.8
21,Cn1c(=O)[nH]c(=O)c2c1nc(NC1CCCC1)n2Cc1ccccc1,15.8
22,Cc1ccc(C(=O)c2c3ccc(C(F)(F)F)cc3nn2CCC(N)=O)cc1,-5.81
23,C=CCN(CC=C)Cc1c(O)ccc2c1oc(=O)c1ccccc12,-71.6
24,COc1cc(Nc2nc(SCC#N)nc3ccccc23)cc(OC)c1OC,-32
